Bioassay records: PubChem, The Scripps Research Institute Molecular Screening Center
TEAD-YAP inh: TEAD-YAP interaction inhibition; HEK-TIYL cells, TEAD-Gal4/YAP UAS-luciferase luminescence; 640,000 compounds, 1.4% hits; inhibition, % at 9.12 µM; AID 1259422; in the data active = inhibition above about 32%;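 note: 0% = median of test compound wells and 100% = reference inhibitor wells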
FBW7 act: human FBW7 E3 ligase activation, primary screen. AlphaScreen FBW7–phospho-cyclin E peptide binding, activator screen. normalized activity (activation), % at 26.1 µM. 650,000 compounds, 0.13% hits; in the data active = normalized activity above about 1.9%;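 note: purified mutant Fbw7 with reduced substrate affinity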
Target sequence (Q969H0 whole entry, looked up): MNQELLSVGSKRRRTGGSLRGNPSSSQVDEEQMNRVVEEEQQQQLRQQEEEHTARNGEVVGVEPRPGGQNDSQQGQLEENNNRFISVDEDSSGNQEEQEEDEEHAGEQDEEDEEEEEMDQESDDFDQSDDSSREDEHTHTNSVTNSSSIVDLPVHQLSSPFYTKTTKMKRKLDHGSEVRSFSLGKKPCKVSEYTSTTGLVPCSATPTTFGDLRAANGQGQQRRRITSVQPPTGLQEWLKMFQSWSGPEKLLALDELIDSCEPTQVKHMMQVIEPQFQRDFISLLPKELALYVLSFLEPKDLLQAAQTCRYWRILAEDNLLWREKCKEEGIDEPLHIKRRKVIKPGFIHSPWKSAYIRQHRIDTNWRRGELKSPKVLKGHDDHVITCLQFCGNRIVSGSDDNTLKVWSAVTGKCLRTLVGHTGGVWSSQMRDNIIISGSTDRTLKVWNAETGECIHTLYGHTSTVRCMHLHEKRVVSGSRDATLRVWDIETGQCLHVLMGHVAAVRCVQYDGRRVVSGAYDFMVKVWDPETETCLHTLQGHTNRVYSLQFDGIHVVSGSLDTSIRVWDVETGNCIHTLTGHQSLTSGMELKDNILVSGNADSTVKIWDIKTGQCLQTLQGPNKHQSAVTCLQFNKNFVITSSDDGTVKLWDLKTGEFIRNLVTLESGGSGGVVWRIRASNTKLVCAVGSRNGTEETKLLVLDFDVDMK
GPR151 ag: activates the human receptor GPR151; activation, % at 11.2 µM; 650,000 compounds, 1% hits; Q8TDV0; PathHunter beta-arrestin GPR151 cells, luminescence; in the data active = activation above about 4.9%;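 note: 0% = median of compound wells and 100% = cells with positive control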
MITF inh: human MITF inhibition, primary screen; AlphaScreen MITF homodimerization, bead proximity signal; inhibition, % at 2.6 µM; 650,000 compounds, 0.91% hits; AID 1259374; in the data active = inhibition above about 50%;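 note: 0% = vehicle wells with protein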
GPR151 confirm: confirmation of human GPR151 activators | shares compounds with GPR151 ag | GPR151 PathHunter beta-arrestin cells, luminescence, 90 min; % of EA-reagent control over plate median | activation, % at 11.2 µM | 6,700 tested, under 10 active | AID 1508609;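 active = mean percent activation across replicates above the confirmation screen cutoff of 4.91%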
GPR119 counter: GPR119 activation, counter-screen for GPR151 activators | shares compounds with GPR151 ag | GPR119 PathHunter beta-arrestin cells, luminescence, 90 min; 0 = compound-well median, 100 = enzyme-acceptor control | 6,700 compounds, 0.3% hits | activation, % at 11.2 µM | AID 1508611;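 active = mean percent activation in the counterscreen above 29.09%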;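 note: counterscreen on off-target GPR119 to flag nonselective hits from the GPR151 activator screen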
* hit, by the source's call; / = no result given. Rows were chosen to be rich in hits. Some 3.5% of all compounds tested hit in one or more screens of this group.

SMILES | TEAD-YAP inh | FBW7 act | GPR151 ag | MITF inh | GPR151 confirm | GPR119 counter
O=C(CSc1nnnn1-c1ccc(F)cc1)NCc1ccccc1C(=O)O | -1 | 0 | 10* | 16 | 0 | 2
CCC(C)C1N=C2c3ccccc3N=C(SCC(=O)N3CC(C)CC(C)C3)N2C1=O (centres undefined) | 0 | 0 | 12* | 3 | 1 | 8
CC1(C)CC(=NNC(=O)c2ccncc2)CC(C)(C)N1 | -2 | 0 | 0 | -5 | / | /
O=C(NCCCCCCCCNC(=O)c1ccco1)c1ccco1 | -4 | 0 | 3 | 3 | / | /
COc1ccc(-c2cc(C(=O)Oc3ccc([N+](=O)[O-])cc3)c3cc(C)ccc3n2)cc1 | 3 | 0 | 2 | 16 | / | /
O=C1N(Cc2ccc(C(F)(F)F)nc2)c2cc([N+](=O)[O-])ccc2OC1(F)F | 4 | 0 | 0 | 12 | / | /
O=C(CCSc1ccccc1)Nc1nc2ccccc2s1 | -33 | 0 | 5.0* | 12 | 0 | 4
Cc1ccc(C(=O)COC(=O)CCCC(=O)Nc2ccc(F)cc2)cc1[N+](=O)[O-] | -2 | 0 | 0 | 17 | / | /
CC(C)c1ccccc1OCCCNC(C)(C)C | 12 | 0 | 7.1* | 38 | 0 | 1
Cc1ccc(C(=O)CSc2nnc(-c3ccccc3N)n2C)cc1 | -10 | 0 | 5.9* | -4 | 0 | -7
CCC(NC(=O)Cn1nnnc1CN1CCC(C)CC1)c1ccc(F)cc1 (centres undefined) | 1 | 0 | 5.6* | 1 | 0 | -2
CCN(CC)c1nc(-c2ccc(C)cc2)nc2ccccc12 | -16 | 0 | 0 | -15 | / | /
CCCCCC(O)CCC(=O)NNC(=S)Nc1ccccc1 (centres undefined) | 2 | 0 | 1 | 7 | / | /
COc1ccc(Cl)cc1N(CC(=O)Nc1cccc(C(C)=O)c1)S(C)(=O)=O | 0 | 0 | 5.8* | 7 | 1 | -1
COc1ccccc1C(=O)Nc1cccc(N(C)C)c1 | -11 | 0 | 16* | 4 | 0 | -9
O=C1C(=O)N(c2nc3ccccc3s2)C(c2ccc(Br)cc2)/C1=C(\O)c1ccccc1 (centres undefined) | -20 | 0 | -1 | -13 | / | /
CC(C)c1ncn(-c2ccc(Nc3nccc(-c4cccc(N5CCOCC5)c4)n3)cc2)n1 | -2 | 0 | 0 | 14 | / | /
COCC(=O)Nc1nc2ccc(OC)cc2s1 | -53 | 0 | 8.6* | 4 | -2 | -11
O=C(c1ccc(C(F)(F)F)cc1)N1CCCC1 | 1 | 0 | 0 | 1 | / | /
COc1cc(C=O)ccc1OCC(=O)Nc1ccccc1C(=O)c1ccccc1 | -1 | 0 | 5.8* | 15 | 0 | 1
NC(=O)c1cc(NC(=O)c2ccco2)ccc1N1CCCCC1 | -40 | 0 | 6.5* | -5 | 0 | 10
O=C(O)CCC/C=C\C[C@@H]1[C@@H](/C=C/[C@H](O)CCc2ccccc2)[C@H](O)C[C@@H]1O | / | / | 5.6* | -15 | 1 | 6
COc1ccc(/C=C2\SC(=S)N(CCC(=O)NCCO)C2=O)cc1 | -19 | 0 | 5.1* | 25 | 0 | 1
NC(=NCCC[C@H](N)C(=O)O)NO | -3 | 0 | 5.5* | -5 | 0 | -9
CCOC(=O)c1c(N)sc2c1CCC(C(C)(C)C)C2 (centres undefined) | 4 | 0 | -1 | 4 | / | /
SMILES | TEAD-YAP inh | FBW7 act | GPR151 ag | MITF inh | GPR151 confirm | GPR119 counter
COc1ccc(-n2nc3c(c2NC(=O)CCC2CCCC2)CS(=O)(=O)C3)cc1 | -5 | 0 | 17* | -3 | 1 | 9
O=C(NCCC1=CCCCC1)C(=O)NCc1ccccn1 | -10 | 0 | 4 | -5 | / | /
FC(F)(F)c1cccc(CNc2cc(N3CCOCC3)ncn2)c1 | 1 | 0 | 1 | -2 | / | /
COC(=O)C1=C(C(=O)OC)[C@@H]2N(C)c3ccc(OC)cc3[C@@]23C[C@@H](C(=O)OC)N(C(=O)c2ccco2)C3=N1 | / | 0 | 6.1* | 16 | 0 | -3
CCc1cccc(NC(=O)Cn2cccc2)c1 | -7 | 0 | 7.6* | 5 | 1 | -7
COC(=O)c1ccc(NC(=O)C2CC2)cc1 | -1 | 0 | 6.3* | 5 | 0 | -6
O=C(O)CC1c2ccccc2CCN1S(=O)(=O)c1ccc(Cl)cc1 (centres undefined) | -1 | 0 | 6.0* | 9 | 2 | 12
O=C(c1ccccc1[N+](=O)[O-])N(Cc1ccc(Cl)cc1)C1CCS(=O)(=O)C1 (centres undefined) | 0 | 0 | 5.0* | -14 | 1 | -2
C/C(=N\NC(=O)c1ccc(F)cc1)c1ccc([N+](=O)[O-])cc1 | -25 | 0 | 8.1* | 10 | -1 | -14
COc1ccc(NC(=O)c2cc(-c3ccccc3)nc3ccccc23)c(OC)c1 | 8 | 0 | 0 | -7 | / | /
CN1C(=O)N(C)c2cccc3cccc1c23 | -17 | 0 | -1 | 1 | / | /
C/C(=N\NC(=O)C1=NNC(c2ccccc2)(c2ccccc2)C1)c1cccc([N+](=O)[O-])c1 | -1 | 0 | -1 | 3 | / | /
CCN1CCCC1CN1C(=O)C2C(C(=O)Nc3cccc(OC)c3)C3C=CC2(O3)C1C(=O)NC1CCCCC1 (centres undefined) | -17 | 0 | -1 | -9 | / | /
CCOC(=O)c1cn(C2CC2)c2cc(N)c([N+](=O)[O-])cc2c1=O | 3 | 1 | 0 | 10 | / | /
CC1Oc2ccccc2C=C1C1/C(=C(\O)c2ccccc2)C(=O)C(=O)N1CCCN(C)C (centres undefined) | 4 | 0 | 12* | -3 | 1 | -3
CCOc1ccc2nc(SCCC(=O)Nc3ccc(OC)cc3)sc2c1 | 28 | 0 | 3 | 1 | / | /
O=C1CCCCC1Oc1cc(O)c2c(=O)cc(-c3ccccc3)oc2c1 (centres undefined) | -7 | 0 | 7.0* | 5 | 1 | 22
COc1cc2[nH]c(=S)n(C3CC(C)(C)NC(C)(C)C3)c(=O)c2cc1OC | -2 | 0 | 7.2* | 11 | 0 | 9
O=C(N/N=C/c1ccncc1)c1cc2ccccc2cc1O | 3 | 0 | 5.0* | 10 | -2 | -13
CCCc1ccc(-c2csc(NC(=O)CCC(=O)O)n2)cc1 | 4 | 0 | -1 | 9 | / | /
CC1SCC(=O)N(CC(=O)Nc2cccc(Cl)c2)C1=O (centres undefined) | 0 | 0 | 1 | -7 | / | /
O=C(Nc1ccc(S(=O)(=O)NCc2cccnc2)cc1)c1ccccc1Cl | 28 | 0 | 1 | 3 | / | /
COc1ccc([C@@H]2C[C@H](C(=O)N3CCCCC3C)N(C)S(=O)(=O)N2)cc1 (some centres undefined) | 5 | 1 | -1 | 4 | / | /
COc1ccc(C(=O)N2CCN(C)CC2)cc1[N+](=O)[O-] | -3 | 0 | 1 | 7 | / | /
